The values that follow come from ChEMBL document CHEMBL1961873, “Compounds: GSK PKIS; Assays: Nanosyn kinase panel” (2012).

SMILES strings stand for the structures. Values joined by “and” are separate entries in the source; they are usually repeats but may differ in a detail not shown here. Equal entries are not always repeated.
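Note: reported values are averages (mean inhibition of CAMK2A).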

The target of this assay is Calcium/calmodulin-dependent protein kinase type II subunit alpha (Homo sapiens) (UniProt Q9UQM7). Conditions: at 0.1 µM.
Sequence of Calcium/calmodulin-dependent protein kinase type II subunit alpha (Homo sapiens) (Q9UQM7 whole entry): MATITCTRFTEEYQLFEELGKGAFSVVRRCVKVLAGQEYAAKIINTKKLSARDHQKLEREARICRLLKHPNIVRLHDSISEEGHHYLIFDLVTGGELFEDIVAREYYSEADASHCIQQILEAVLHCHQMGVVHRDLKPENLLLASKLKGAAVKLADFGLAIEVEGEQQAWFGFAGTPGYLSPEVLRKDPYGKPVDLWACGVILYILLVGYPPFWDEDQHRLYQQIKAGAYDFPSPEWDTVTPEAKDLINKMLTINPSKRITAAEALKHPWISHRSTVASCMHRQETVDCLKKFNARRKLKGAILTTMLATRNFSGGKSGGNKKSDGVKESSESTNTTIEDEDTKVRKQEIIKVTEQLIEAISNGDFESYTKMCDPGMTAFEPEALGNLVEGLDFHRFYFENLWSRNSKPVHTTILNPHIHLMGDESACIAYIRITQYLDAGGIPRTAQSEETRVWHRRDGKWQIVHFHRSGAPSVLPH
Regarding `COc1cccc(-n2ncc3c(N/N=C/c4ccc(C(=O)NCCN(C)C)cc4)ncnc32)c1`, the inhibition was 2.13%. With `CS(=O)(=O)Nc1ccc(-c2cc(-c3ccccc3)cc(C(N)=O)c2N)cc1` the figure was -1.51%.

As for `CCn1c(-c2nonc2N)nc2cncc(C(=O)NCCNC)c21`, the inhibition is 2.44%. With `NS(=O)(=O)c1ccc(N/N=C2\C(=O)Nc3cccc(CCc4ccncc4)c32)cc1` the figure was -1.5%. Regarding `CCOc1ccc2c(-c3ccnc(Nc4cc(OC)cc(C(F)(F)F)c4)n3)cnn2n1`, the inhibition is -1.52%.

As to `Cc1ccc(-c2cc3c(NC(=O)C4CC4)ncnc3o2)cc1`, the inhibition worked out at 4.04%.

Turning to `COc1cc2c(cc1Nc1nc(Nc3cccc(F)c3C(N)=O)c3cc[nH]c3n1)N(C(=O)CN1CCN(C(C)C)CC1)CC2`, the inhibition is 2.3%. Then `Nc1ncnc2occ(-c3ccc(NC(=O)Nc4cc(C(F)(F)F)ccc4F)cc3)c12`, with 2.82% and -3.6%. As to `CN1CCN(Cc2ccc(-c3cc4ncnc(Nc5ccc(OCc6cccc(F)c6)c(Cl)c5)c4s3)o2)CC1`, the inhibition was 0.12% and 4.61%. With `NC(=O)c1ccc2c(-c3ccnc(NCCCO)n3)c(-c3ccc(F)cc3)nn2c1` the figure was 3.83%; with `CN1CCC(n2cnc(-c3ccc(F)cc3)c2-c2ccnc(NCCO)n2)CC1`, 8.05%. Then `O=C(O[C@H]1CN[C@H](C#Cc2cc3ncnc(Nc4ccc5c(cnn5Cc5ccccc5)c4)c3s2)C1)N1CCOCC1`, with -0.77%; and `Cc1c2ccc(N(C)c3ccnc(Nc4cccc(S(N)(=O)=O)c4)n3)cc2nn1C`, with 3.49%; and `CNC(=O)c1cncc(/C=C/c2ccccc2C)c1`, with 4.14%.

Turning to `COc1ccc(Nc2ncc(-c3ccccc3)o2)cc1OC`, the inhibition is 1.79%. On to `CS(=O)(=O)CCNCc1ccc(-c2ccc3ncnc(Nc4ccc(OCc5ccccc5)cc4)c3c2)o1`, for which the inhibition was found to be 2.27%.

Consider `CCCNc1cccc(-n2ncc3c(N/N=C/c4ccncc4)ncnc32)c1`, for which the inhibition came to 1.4%. Then `COc1c(C(N)=O)cc(-c2ccc(Cl)cc2)cc1-c1ccc(S(N)(=O)=O)cc1`, with 3.01%; and `COc1cccc(Nc2nccc(-c3cnn4ncccc34)n2)c1`, with 4.77%; and `CN(c1ccc(NC(=O)NCCN2CCOCC2)cc1)c1ccnc(Nc2ccc(CS(C)(=O)=O)cc2)n1`, with 1.72%. With `COc1ccc(-c2nn3ncccc3c2-c2ccnc(Nc3ccc(F)c(F)c3)n2)cc1` the figure was 3.21%. Then `COc1cc(N2CCN(C(C)C)CC2)ccc1Nc1nc(Nc2cccc(F)c2C(=O)O)c2cc[nH]c2n1`, with 3.99%.

For the molecule `CC(C)c1ccc(-c2cc(-c3c[nH]nc3-c3ccccn3)ccn2)cc1`, the inhibition is -0.6%.

For `CS(=O)(=O)Nc1ccc(-c2ccc3c(NC(=O)C4CC4)n[nH]c3c2)cc1`, the inhibition was 4.36%. With `Cn1c(-c2nonc2N)nc2cnccc21` the figure was 3.13%; with `CS(=O)(=O)CCNCc1ccoc1-c1ccc2ncnc(Nc3ccc(OCc4ccccc4)cc3)c2c1`, -0.63%; with `O=C(O[C@H]1CN[C@H](C#Cc2cc3ncnc(Nc4ccc5c(ccn5Cc5cc(F)ccc5F)c4)c3s2)C1)N1CCOCC1`, 2.78%. For the molecule `Nc1nccc(-c2c(-c3ccc(F)cc3)ncn2C2CCNCC2)n1`, the inhibition was -5.11% and -1.58%. Then `COC(=O)Nc1nc2cc(Oc3ccc(NC(=O)Nc4ccccc4)cc3)ccc2[nH]1`, with 2.23%. As to `CNC(=O)c1ncccc1Nc1nc(Nc2cc3c(cc2OC)CCCN3C(=O)CN(C)C)nc2[nH]ccc12`, the inhibition was 4.09%.

Take `O=C(Nc1n[nH]c2nnc(-c3cccnc3)cc12)C1CC1`: the inhibition was -1.44%.

One may read the inhibition as the change of the read-out against control, counted positive when it falls.
